The values that follow come from PubChem BioAssay (Tox21).

Assay [1] deals with Thyrotropin receptor (Homo sapiens) (UniProt P16473). Kind of assay: qHTS assay to identify small molecule agonists of the thyroid stimulating hormone receptor (TSHR) signaling pathway (AID 1224843; calls by dose curve; note: nearly all actives have a fitted effect of over 45% in size; note: potency is the fitted concentration of half-maximal effect). The essentials: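 Steps: seed 800 TSHR-HEK293 cells per well; add test compound and hold 30 min at ambient temperature; dispense cAMP-d2 then anti-cAMP cryptate; incubate 1 h at ambient; measure fluorescence intensity.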
Background: qHTS replaces the single test concentration by a dilution series.

The nature of assay [2]: qHTS assay to identify small molecule agonists of the hypoxia (HIF-1) signaling pathway - cell viability counter screen (AID 1224844; calls by dose curve; note: nearly all actives have a fitted effect of over 50% in size; note: potency is the fitted concentration of half-maximal effect). An outline of the steps: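 HRE-bla ME-180 cells in medium with 0.5% dialyzed FBS were preincubated 5 hrs at 37C, exposed to compounds for 17 hrs, then viability was read as CellTiter-Glo luminescence after 30 min at room temperature, in the reporter wells.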

A short description of assay [3]: qHTS assay to identify small molecule agonists of H2AX (AID 1224845; active = well fitted activation curve with a large enough effect in the signal ratio in the repeat runs, not every such curve was filed as active; the % refers to the signal ratio). The essentials: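 Wild-type CHO-K1 cells, plated overnight, exposed 3hr at 37C to 15 concentrations (0.76% DMSO final). Lysed, then HTRF anti-pH2AX (S139) cryptate and anti-H2AX-d2 antibodies, 24 hr room temperature; 665/620 nm emission read.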
Assay [4] can be described thus: qHTS assay to identify small molecule agonists of H2AX - cell viability counter screen (AID 1224847; calls by dose curve; note: nearly all actives have a fitted effect of over 30% in size; note: potency is the fitted concentration of half-maximal effect). An outline of the steps: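 After overnight plating of 1000 CHO-K1 cells per well, a 15-concentration compound series was applied for 3 hr at 37C. Luminescence from CellTiter-Glo, read following 30 min at room temperature, reflected cell viability.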
A short description of assay [5]: qHTS RealTime-Glo MT Cell Viability Assay in HepG2 cells - 24 hour (AID 1224867). Note: nearly all actives have a fitted effect of over 50% in size. Note: potency is the fitted concentration of half-maximal effect. An outline of the steps: (§1)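 HepG2 cells (600/well) were dispensed with RealTime-Glo reagents, incubated 5 h at 37 °C, then treated with compounds in DMSO for up to 40 h. Nonlytic NanoLuc luminescence reflecting viable cells was read at each stated time point.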
A short description of assay [6]: qHTS RealTime-Glo MT Cell Viability Assay in HEK293 cells - 32 hour (AID 1224868). Note: nearly all actives have a fitted effect of over 50% in size. Note: potency is the fitted concentration of half-maximal effect. The essentials:
(§2)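 HEK293 cells seeded with NanoLuc/prosubstrate reagent, rested 5 h at 37 C, then dosed and kept at 37 C up to 40 h. Nonlytic real-time luminescence from viable cells read at 0, 8, 16, 24, 32 and 40 h.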

Assay [7] in a line: A CellTox Green Cytotoxicity Assay to monitor cytotoxicity in HEK293 cells - 0 hour (AID 1224869). Note: nearly all actives have a fitted effect of over 50% in size. An outline of the steps:
(§3)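 HEK293 cells premixed with CellTox Green dye were seeded at 600 cells/well and left 5 h at 37 C/5% CO2 before pin transfer of 23 nL compound in DMSO. Fluorescence from dye bound to dead-cell DNA was read during 40 h treatment.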

The nature of assay [8]: qHTS RealTime-Glo MT Cell Viability Assay in HepG2 cells - 40 hour (AID 1224870). Note: nearly all actives have a fitted effect of over 50% in size. Note: potency is the fitted concentration of half-maximal effect. An outline of the steps: (§4)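 HepG2 cells (600/well) mixed with RealTime-Glo MT reagent, settled 5 h at 37 C/5% CO2 before compound addition. Nonlytic NanoLuc luminescence from viable-cell prosubstrate reduction read repeatedly during 40 h treatment at 37 C.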
The nature of assay [9]: qHTS RealTime-Glo MT Cell Viability Assay in HEK293 cells - 16 hour (AID 1224872). Note: nearly all actives have a fitted effect of over 50% in size. Note: potency is the fitted concentration of half-maximal effect. The essentials: as §2
The nature of assay [10]: qHTS RealTime-Glo MT Cell Viability Assay in HepG2 cells - 8 hour (AID 1224873). Note: nearly all actives have a fitted effect of over 55% in size. The essentials:
as §4

Assay [11] can be described thus: qHTS RealTime-Glo MT Cell Viability Assay in HEK293 cells - 40 hour (AID 1224874). Note: nearly all actives have a fitted effect of over 50% in size. Note: potency is the fitted concentration of half-maximal effect. The note with it: RealTime-Glo luminescence; max response: stronger effect = lower value. The essentials:
(§5)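 HEK293 cells mixed with RealTime-Glo reagents (NanoLuc plus cell-permeant prosubstrate) at 600 cells/well, preincubated 5 h at 37 C/5% CO2, then given 23 nL compound in DMSO. Nonlytic luminescence from viable cells was read at 0, 8, 16, 24, 32 and 40 h.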

Assay [12] can be described thus: A CellTox Green Cytotoxicity Assay to monitor cytotoxicity in HEK293 cells - 24 hour (AID 1224875). Note: nearly all actives have a fitted effect of over 45% in size. Note: potency is the fitted concentration of half-maximal effect. An outline of the steps:
as §3

Assay [13] is described as follows: A CellTox Green Cytotoxicity Assay to monitor cytotoxicity in HepG2 cells - 16 hour (AID 1224876). Note: nearly all actives have a fitted effect of over 45% in size. Note: potency is the fitted concentration of half-maximal effect. The essentials:
(§6)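 HepG2 cells were seeded together with the CellTox Green dye at 600 cells/well, left 5 h at 37 C/5% CO2, then given compounds in DMSO. Fluorescence from dye bound to dead-cell DNA was read repeatedly over 40 h of treatment at 37 C.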

Assay [14] in a line: A CellTox Green Cytotoxicity Assay to monitor cytotoxicity in HepG2 cells - 24 hour (AID 1224878). Note: nearly all actives have a fitted effect of over 45% in size. Note: potency is the fitted concentration of half-maximal effect. The essentials:
as §6

Assay [15] is described as follows: A CellTox Green Cytotoxicity Assay to monitor cytotoxicity in HepG2 cells - 40 hour (AID 1224879). Note: nearly all actives have a fitted effect of over 40% in size. Note: potency is the fitted concentration of half-maximal effect. An outline of the steps: as §6
Assay [16] is described as follows: qHTS RealTime-Glo MT Cell Viability Assay in HEK293 cells - 0 hour (AID 1224880). An outline of the steps: as §5
A short description of assay [17]: qHTS RealTime-Glo MT Cell Viability Assay in HepG2 cells - 32 hour (AID 1224877). Note: nearly all actives have a fitted effect of over 55% in size. An outline of the steps: as §1
A short description of assay [18]: qHTS assay to identify small molecule agonists of the estrogen related receptor (ERR) signaling pathway from Tox21 library (AID 1224849; calls by dose curve; note: nearly all actives have a fitted effect of over 15% in size). The settings on record: ERR reporter cell line, ONE-Glo luciferase, 18 h. An outline of the steps:
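ERR reporter cell line (NTP) seeded, rested 6 h at 37 C/5% CO2, then pinned with Tox21 compounds in DMSO. After 18 h at 37 C, ONE-Glo luciferase luminescence was read following 30 min at room temperature.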

Assay [19] in a line: A CellTox Green Cytotoxicity Assay to monitor cytotoxicity in HEK293 cells - 40 hour (AID 1224871). Note: nearly all actives have a fitted effect of over 45% in size. An outline of the steps: as §3
Assay [20] can be described thus: qHTS assay to identify small molecule agonists of the hypoxia (HIF-1) signaling pathway (AID 1224846; active = well fitted activation curve with a large enough effect in the signal ratio in the repeat runs, not every such curve was filed as active; the % refers to the signal ratio). The essentials: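 HRE-bla ME-180 cells (beta-lactamase reporter under hypoxia response element) were plated at 2,000 cells/well in medium with 0.5% dialyzed FBS, rested 5 hrs, then given compounds in DMSO for 17 hrs at 37C, 5% CO2. Reporter induction was read with CCF4-AM FRET substrate.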

Each structure is given as a SMILES string. “And” between values parts separate entries of the source, which are not always exact repeats. Identical values can stand only once. Records with an inconclusive call do not appear. A structure can be active in one record and inactive in another. The source made the active and inactive calls. Unless noted, calls come from the whole dose curve; as a rule, active = well fitted curve in the direction sought with a large enough effect in the repeat runs; inconclusive = weak or mixed curves; inactive = no such curve, though single readings can be large; an effect the other way counts as inactive or inconclusive.
% is set by controls: 0 for no effect and ±100 for the full control effect.

Thyrotropin receptor (Homo sapiens), sequence (P16473 whole entry, looked up): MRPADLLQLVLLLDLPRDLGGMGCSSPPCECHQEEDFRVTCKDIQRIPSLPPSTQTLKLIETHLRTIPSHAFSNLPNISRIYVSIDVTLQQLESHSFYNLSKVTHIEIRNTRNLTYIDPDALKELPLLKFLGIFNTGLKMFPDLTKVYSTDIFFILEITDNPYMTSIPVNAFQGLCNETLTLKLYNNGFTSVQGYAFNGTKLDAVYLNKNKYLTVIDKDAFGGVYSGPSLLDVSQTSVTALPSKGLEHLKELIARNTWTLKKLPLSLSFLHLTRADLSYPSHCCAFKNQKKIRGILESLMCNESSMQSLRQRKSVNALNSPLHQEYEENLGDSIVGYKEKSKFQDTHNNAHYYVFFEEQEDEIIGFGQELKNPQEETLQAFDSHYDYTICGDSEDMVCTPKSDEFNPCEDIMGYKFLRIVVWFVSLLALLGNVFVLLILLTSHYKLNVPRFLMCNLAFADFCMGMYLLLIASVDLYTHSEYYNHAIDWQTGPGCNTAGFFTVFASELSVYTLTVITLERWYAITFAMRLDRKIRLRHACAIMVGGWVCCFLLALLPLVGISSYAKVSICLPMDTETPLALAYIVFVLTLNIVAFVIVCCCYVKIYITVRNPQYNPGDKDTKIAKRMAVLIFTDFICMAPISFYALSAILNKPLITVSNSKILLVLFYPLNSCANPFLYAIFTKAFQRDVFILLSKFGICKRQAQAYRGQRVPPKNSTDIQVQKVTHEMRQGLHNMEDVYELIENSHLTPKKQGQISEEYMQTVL

Consider `CC(=O)Nc1c(I)c(NC(C)=O)c(I)c(C(=O)O)c1I`, for which the Potency entry in [1], in assay [2], in [3], in assay [4], in assay [5] and in assay [6] was “inactive” each time. Also, the Potency result in [7], in assay [8], in assay [9], in [10], in assay [12] and in [13] was “inactive” in each case. Further, the Potency result in assay [14], in assay [15] and in [16] was “inactive” throughout. Moreover, the max response in [11] is 8.14% (inactive) and 7% (inactive) and 2.59% (inactive).
Consider `CN(C)CCOC(c1ccccc1)c1ccccc1`, for which the Potency result in assay [1], in assay [2], in assay [3], in assay [4], in assay [5] and in assay [6] was “inactive” in each case. Further, the Potency result in [7], in [8], in assay [9], in assay [10], in assay [12] and in assay [13] was “inactive” each time. For the same compound, the Potency result in assay [14], in [15] and in assay [16] was “inactive” throughout. The max response in [11] is -18.9% (inactive) and -8.63% (inactive) and 0.403% (inactive).
As to `CC(O)(P(=O)(O)O)P(=O)(O)O`, the Potency entry in assay [1], in assay [2], in [3], in assay [4], in assay [5] and in [6] was “inactive” in each case. The Potency result in assay [7], in assay [8], in assay [9], in assay [10], in assay [12] and in assay [13] was “inactive” each time. The Potency entry in [17], in assay [14], in assay [15] and in assay [16] was “inactive” throughout. The max response in assay [11] was -0.279% (inactive) and 1.56% (inactive) and -3.74% (inactive).
For the compound `CN(C)C(=S)SC(=S)N(C)C`, the Potency entry in assay [1], in assay [7] and in [16] was “inactive” in each case. In addition, the Potency in assay [2] was 2 µM (active) and 1.23 µM (active); in assay [4] it was 92.1 µM (active) and 31.8 µM (active); in assay [5], 1.74 µM (active) and 2.68 µM (active); in assay [6], 1.78 µM (active) and 1.55 µM (active) and 6.74 µM (active); in [8] it was 1.38 µM (active) and 3.01 µM (active); in assay [9] it was 2.24 µM (active) and 2.75 µM (active) and 6.74 µM (active). In addition, the Potency in assay [11] was 1.59 µM (active) and 1.23 µM (active) and 6.01 µM (active); in [12], 3.99 µM (active) and 21.9 µM (active); in [13], “inactive and 3.89 µM (active)”; in assay [14], 3.17 µM (active) and 2.45 µM (active) and 2.39 µM (active); in [15], 2.52 µM (active) and 1.38 µM (active) and 2.39 µM (active). The activity change, positive = activation was -68.6% (inactive) in assay [18] (at 42.5 µM (top of the series)); -79.6% (inactive) and -76.2% (inactive) in assay [18] (at 92.4 µM (top of the series)).
Turning to `O=c1[nH]cc(F)c(=O)[nH]1`, the Potency result in assay [1], in assay [3], in [4], in [5], in assay [6] and in [7] was “inactive” each time. Further, the Potency result in assay [8], in assay [9], in [10], in [12], in assay [13] and in assay [14] was “inactive” throughout. Moreover, in [16], the Potency entry was “inactive”. Further, the Potency was 10.1 µM (active) and inactive in assay [2]; 45.3 µM (active) and inactive in [15]. Also, the max response in [11] was -1.84% (inactive) and 1.38% (inactive).
As for `Nc1c2c(nc3ccccc13)CCCC2`, the Potency entry in assay [1], in assay [2], in assay [3], in assay [4], in assay [5] and in [6] was “inactive” in each case. The Potency entry in [7], in assay [8], in [19], in [9], in assay [10] and in assay [12] was “inactive” in each case. Also, the Potency entry in assay [13], in [14], in [15] and in assay [16] was “inactive” throughout. The activity change, positive = activation in assay [18] (at 42.5 µM (top of the series)) is -6.1% (inactive); in assay [18] (at 92.4 µM (top of the series)) it was -44% (inactive) and -30.5% (inactive). The max response in assay [11] is -28% (inactive) and -11.6% (inactive) and 18.3% (inactive).
In the case of `CC1(C)S[C@@H]2[C@H](NC(=O)[C@H](N)c3ccccc3)C(=O)N2[C@H]1C(=O)O`, the Potency entry in [1], in assay [2], in assay [3], in assay [4], in assay [7] and in [12] was “inactive” in each case. Moreover, the Potency entry in assay [13], in [14] and in [15] was “inactive” throughout.
With `Cc1ncc([N+](=O)[O-])n1CCO`, the Potency result in [1], in [2], in [3], in assay [4], in assay [5] and in [6] was “inactive” throughout. For the same compound, the Potency result in [7], in [8], in [9], in assay [10], in assay [12] and in [13] was “inactive” each time. The Potency entry in assay [17], in assay [14], in assay [15] and in [16] was “inactive” throughout. The activity change, positive = activation in assay [18] (at 42.5 µM (top of the series)) was 4.15% (inactive); in assay [18] (at 92.4 µM (top of the series)), 5.04% (inactive) and 2.17% (inactive). In addition, the max response in assay [11] is 2.44% (inactive) and 13.2% (inactive) and 5.09% (inactive).
`CC(C)NCC(O)c1ccc(O)c(O)c1` (centres undefined): the Potency in assay [1] is 7.6 nM (active) and 4.9 nM (active) and 11.9 nM (active); in assay [6], 43.1 µM (active) and inactive; in assay [9], 48.4 µM (active) and inactive; in [11], 38.4 µM (active). Besides, the Potency result in assay [2], in assay [4], in [5], in assay [7], in assay [8] and in [10] was “inactive” each time. For the same compound, the Potency entry in assay [12], in [13], in assay [17], in assay [14], in [15] and in [16] was “inactive” each time. For the same compound, the activity change, positive = activation is 7.23% (inactive) in [18] (at 42.5 µM (top of the series)); 4.56% (inactive) and 1.6% (inactive) in assay [18] (at 92.4 µM (top of the series)). Further, the max response in assay [11] was 1.41% (inactive).
With `NC1CCCCC1`, the Potency in assay [1] was 194 nM (active) and inactive. The Potency result in [2], in assay [3], in [4], in [5], in assay [6] and in assay [7] was “inactive” throughout. Further, the Potency result in assay [8], in assay [9], in assay [10], in assay [12], in [13] and in [14] was “inactive” each time. The Potency result in [15] and in [16] was “inactive” in each case. Moreover, the outcome in assay [20] was inactive. For the same compound, the max response in assay [11] is 1.81% (inactive) [middle of 4 runs].
